The results in this text go back to PubChem BioAssay (NCI).

About 83,000 compounds went through this panel and 20% of them were active in at least one assay; those are over-represented in the sample as a whole.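 Method: cells in 96-well plates; compound added at one concentration; 48 h incubation; percent growth measured; values under 10 scored active.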 Unmarked numbers belong to inactive results. Active and inactive are the calls of the source.

Holding throughout (assay): NCI-60 one-dose screen, 48 h (100 = growth as untreated, 0 = no growth, -100 = all killed)
In one test the test system is BT-549 breast. As to conditions: 10 µM unless noted.
The test system of the next test is MDA-MB-435 melanoma. As to conditions: 10 µM unless noted.
Another test has as its system SW-620 colon. Particulars: 10 µM unless noted.
Another test relates to MCF7 breast. Particulars: 10 µM.
The test system of another test is HCT-116 colon. Particulars: 10 µM unless noted.
The next test has as its system HCC-2998 colon. As to conditions: 10 µM unless noted.
A further test deals with KM12 colon. As to conditions: 10 µM unless noted.

For the compound `CCOC(=O)c1ccc(N=Cc2sc(=O)[nH]c2O)cc1`, the growth was 101% in the test on BT-549 breast; 103% in the test with MDA-MB-435 melanoma; 100% in the test on SW-620 colon; 92% in the test with MCF7 breast; 107% in the test with HCT-116 colon; 101% with HCC-2998 colon. Further, in the test with KM12 colon, the growth was 103%.
For the compound `N[C@@H](CC/[N+]([O-])=N/O)C(=O)O`, the growth with BT-549 breast is 95.2%; with MDA-MB-435 melanoma, 98.4%; with SW-620 colon, 104%; with MCF7 breast it was 93.7%; in the test with HCT-116 colon it was 99.1%; in the test on HCC-2998 colon it was 112%. Besides, the growth with KM12 colon was 104%.
Regarding `O=C(c1nc2ccccc2[nH]1)C1C(c2ccc([N+](=O)[O-])cc2)C2CC3CCCCC3N2[C@@]12C(=O)Nc1cc(Cl)ccc12` (stereo partly specified), the growth in the test on BT-549 breast is 46.9%; with MDA-MB-435 melanoma it was 23%; in the test on SW-620 colon, 31.6%; with MCF7 breast it was 7.25% (active); in the test with HCT-116 colon it was 17.9%; in the test with HCC-2998 colon, 31.6%. In the test with KM12 colon, the growth is 29.1%.
For the compound `COc1cc(C(=O)Nc2ccc(-c3nc4ccccc4[nH]3)cc2)cc(OC)c1OC`, the growth in the test with BT-549 breast was 60.6%; with MDA-MB-435 melanoma, -25.2% (active); in the test on SW-620 colon it was 14.7%; in the test on MCF7 breast, 11.6%; in the test with HCT-116 colon, 24.1%; in the test on HCC-2998 colon, 57.6%. Also, in the test with KM12 colon, the growth is 33.8%.
Turning to `O=C(Nc1ccsc1C(=O)NC1CCCCC1)c1ccc(F)cc1`, the growth in the test on BT-549 breast was 113%; with MDA-MB-435 melanoma, 110%; in the test on SW-620 colon it was 92.5%; with MCF7 breast, 90.6%; in the test on HCT-116 colon, 76%; with HCC-2998 colon it was 97%. In addition, the growth with KM12 colon is 107%.
With `O=C(/C=C/c1ccccn1)c1ccc(OCc2nnc(-c3ccc(Cl)cc3)o2)cc1`, the growth in the test with BT-549 breast is 16.5%; in the test with MDA-MB-435 melanoma, -66.2% (active); in the test with SW-620 colon it was -43.6% (active); in the test with MCF7 breast, -28.3% (active); in the test on HCT-116 colon it was -71.6% (active); with HCC-2998 colon it was 28%. Further, in the test on KM12 colon, the growth is -69.9% (active).
Regarding `O=C(Nc1ccccc1O)c1ccc(Oc2cccc(C(=O)Nc3ccccc3O)c2)cc1`, the growth is 3.78% (active) in the test on BT-549 breast; 28.3% in the test with MDA-MB-435 melanoma; 18.4% in the test with SW-620 colon; 11.3% in the test on MCF7 breast; 9.66% (active) in the test on HCT-116 colon; 21% in the test with HCC-2998 colon. Besides, the growth in the test on KM12 colon was 15.8%.
As to `CCOC(=O)c1sc(-c2ccc(OS(=O)(=O)c3ccc(Br)s3)c(C=O)c2)nc1C`, the growth is 9.16% (active) with BT-549 breast; -12.1% (active) in the test on MDA-MB-435 melanoma; 7.65% (active) with SW-620 colon; 0.976% (active) with MCF7 breast; 2.52% (active) in the test on HCT-116 colon; 82.5% with HCC-2998 colon. The growth with KM12 colon was 6.21% (active).
As to `COc1ccc(-c2nocc2-c2cccs2)cc1`, the growth in the test on BT-549 breast is 105%; with MDA-MB-435 melanoma, 101%; in the test with SW-620 colon, 99.4%; in the test with MCF7 breast, 97.3%; in the test with HCT-116 colon it was 103%; with HCC-2998 colon, 118%. In addition, the growth with KM12 colon is 104%.
For `CCN1CCN(c2cc(C)c3cc(NC(=O)c4ccc(OC)c(OC)c4)ccc3n2)CC1`, the growth is 42.3% in the test on BT-549 breast; -42% (active) in the test on MDA-MB-435 melanoma; 16.7% in the test on SW-620 colon; 17.9% in the test with MCF7 breast; 26.3% with HCT-116 colon; 81.9% in the test on HCC-2998 colon. Moreover, the growth in the test on KM12 colon is 26.2%.
As to `CC(C)CCNCC(O)Cn1c2ccccc2c2ccccc21` (stereo unspecified), the growth in the test on BT-549 breast is 84.3%; in the test on MDA-MB-435 melanoma, 5.65% (active); in the test on SW-620 colon it was 12.5%; in the test with MCF7 breast, 8.76% (active); in the test on HCT-116 colon, 4% (active); in the test on HCC-2998 colon it was 12.1%. Besides, the growth in the test with KM12 colon is 15.7%.
As to `Cc1ccc2sc3c(NCCCNCCO)nc4ccccc4c3c(=O)c2c1`, the growth with BT-549 breast was 90.2%; with MDA-MB-435 melanoma, -80% (active); with SW-620 colon, -78.2% (active); in the test with MCF7 breast, -78.8% (active); with HCT-116 colon it was -67% (active); with HCC-2998 colon, -75.5% (active). The growth in the test with KM12 colon was -50.4% (active).
Take `COc1ccc(Cn2c(Br)c3c(c2-c2cc(OC)c(OC)c(OC)c2)CCc2sc(NC(=O)c4ccc(OC)cc4)nc2-3)cc1`: the growth was 96.1% in the test with BT-549 breast; 99.5% in the test with MDA-MB-435 melanoma; 96.2% in the test on SW-620 colon; 91.5% in the test with MCF7 breast; 90.8% in the test on HCT-116 colon; 108% in the test on HCC-2998 colon. Besides, the growth in the test on KM12 colon is 94.2%.
For `Cc1nc2ccccc2c(/C=C/c2ccc(F)cc2)c1C(N)=O`, the growth with BT-549 breast was 97.4%; in the test on MDA-MB-435 melanoma, 107%; in the test with SW-620 colon, 105%; with MCF7 breast, 69.7%; with HCT-116 colon, 98.3%; in the test on HCC-2998 colon, 128%. The growth in the test on KM12 colon is 101%.
On to `O=C(/C=C/c1ccc(F)cc1)c1ccc(Nc2nc(NCCO)nc(Nc3ccc(Cl)cc3)n2)cc1`, for which the growth in the test with BT-549 breast is 72%; with MDA-MB-435 melanoma it was 74.5%; in the test on SW-620 colon, 46.3%; with MCF7 breast it was 4.3% (active); with HCT-116 colon it was 8.67% (active); in the test on HCC-2998 colon, 29.9%. Also, the growth with KM12 colon was 25.5%.
`Cc1[nH]c2ccccc2c(=O)c1CC=C(Cl)Cl`: the growth was 135% with BT-549 breast; 47.5% in the test with MDA-MB-435 melanoma; 10.5% with SW-620 colon; -88.7% (active) in the test on MCF7 breast; -65.6% (active) with HCT-116 colon; 59.3% in the test on HCC-2998 colon. Further, the growth in the test on KM12 colon was 18.2%.
Turning to `CN1C(=O)N(C)C2Nn3c(s/c(=C\c4ccc(Cl)cc4Cl)c3=O)=NC21` (stereo unspecified), the growth is 93.9% in the test with BT-549 breast; 8.74% (active) with MDA-MB-435 melanoma; 63.1% in the test on SW-620 colon; 45.4% in the test with MCF7 breast; 43.9% in the test with HCT-116 colon; 86.5% with HCC-2998 colon. Further, in the test with KM12 colon, the growth was 28.7%.
Regarding `COc1cccc(/C=C/C(=O)c2c(C)nc3ccccc3c2/C=C/c2ccccc2)c1OC`, the growth is 29.4% with BT-549 breast; 15.1% in the test on MDA-MB-435 melanoma; 13.2% in the test on SW-620 colon; 13.9% in the test on MCF7 breast; 4.08% (active) in the test on HCT-116 colon; 41.1% with HCC-2998 colon. For the same compound, in the test with KM12 colon, the growth is 26.6%.
In the case of `O=C(Nc1ccc(N2CCNCC2)cn1)c1[nH]ncc1Nc1ncnc2sc3c(c12)CCC3`, the growth in the test with BT-549 breast was 85.4%; in the test with MDA-MB-435 melanoma, -63.2% (active); in the test with SW-620 colon it was -76.1% (active); in the test on MCF7 breast, -34% (active); in the test with HCT-116 colon it was -75% (active); in the test with HCC-2998 colon it was 33.8%. In the test with KM12 colon, the growth is 53.4%.
`Oc1ccc(-c2nc(-c3ccc4oc5ccc(-c6[nH]c(-c7ccc(O)cc7)nc6-c6ccccc6)cc5c4c3)c(-c3ccccc3)[nH]2)cc1`: the growth is 57.2% in the test on BT-549 breast; 43.5% with MDA-MB-435 melanoma; 54.7% in the test on SW-620 colon; 50.7% in the test with MCF7 breast; 31.3% in the test on HCT-116 colon; 62.3% with HCC-2998 colon. Besides, the growth in the test with KM12 colon was 50.8%.
In the case of `CCOC(=O)C1=C(C)N=c2s/c(=C\c3cc(Cl)ccc3O)c(=O)n2C1c1ccc(OC)cc1` (stereo unspecified), the growth in the test on BT-549 breast was 102%; in the test with MDA-MB-435 melanoma it was 107%; with SW-620 colon, 103%; in the test with MCF7 breast, 93.2%; with HCT-116 colon it was 72.2%; in the test with HCC-2998 colon it was 98.6%. Further, in the test on KM12 colon, the growth is 94.2%.
`Nc1ccc(C2c3ccccc3Oc3ccccc32)cc1`: the growth with BT-549 breast was 109%; with MDA-MB-435 melanoma, 104%; with SW-620 colon, 101%; in the test on MCF7 breast, 104%; in the test on HCT-116 colon, 97.8%; in the test with HCC-2998 colon, 117%. Also, the growth with KM12 colon was 103%.
Turning to `C=C1C(=O)O[C@H]2[C@H]1CC/C(COC(=O)/C=C\C(=O)O)=C\CC[C@@]1(C)O[C@@H]21`, the growth was 103% with BT-549 breast; 107% in the test with MDA-MB-435 melanoma; 105% in the test with SW-620 colon; 94.3% in the test with MCF7 breast; 109% in the test with HCT-116 colon; 104% in the test with HCC-2998 colon. In addition, the growth with KM12 colon was 106%.
